25 molecules from PubChem BioAssay (NCATS) can be followed below.

Experiment [1] can be described thus: qHTS for Inhibitors of Cell Surface uPA Generation: Validation Assay (AID 493164).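 Also: RAW 264.7 macrophage cells exposed to compound for 18 h.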 An outline of the steps: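 RAW 264.7, 4000 cells/well, o/n plating; cpd 7-pt 1:5 dilution 2.45 nM–38.3 uM final; 18 h, 37 C/5% CO2; ATP-Lite, 5 s luminescence exposure.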
On the technique in general: qHTS replaces the single test concentration by a dilution series.

In experiment [2] the target is Galactokinase (Homo sapiens) (UniProt P51570). Put plainly: qHTS Validation Assay for Inhibitors of Human Galactokinase (GALK) (AID 493189). The gist of the method: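 Compounds were pin-transferred into ATP buffer, then GALK-galactose mix was added (final 5 nM enzyme, 100 uM galactose, 35 uM ATP). After 1 h at room temperature, remaining ATP was measured luminescently.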
Galactokinase (Homo sapiens), sequence (P51570 whole entry, looked up): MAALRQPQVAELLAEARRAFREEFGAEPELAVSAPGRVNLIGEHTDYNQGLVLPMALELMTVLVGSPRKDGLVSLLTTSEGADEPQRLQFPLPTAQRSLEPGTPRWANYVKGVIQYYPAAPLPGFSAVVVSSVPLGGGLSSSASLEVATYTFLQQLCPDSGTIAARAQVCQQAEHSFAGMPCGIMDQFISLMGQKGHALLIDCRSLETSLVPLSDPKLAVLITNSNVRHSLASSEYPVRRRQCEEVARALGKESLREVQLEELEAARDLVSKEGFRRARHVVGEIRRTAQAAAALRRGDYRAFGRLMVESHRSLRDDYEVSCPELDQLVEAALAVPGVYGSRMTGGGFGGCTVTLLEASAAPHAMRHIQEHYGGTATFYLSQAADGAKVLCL

The nature of experiment [3]: Validation screen for small molecules that induce DNA re-replication in SW480 colon adenocarcinoma cells (AID 504364). Also: potency is read from the fitted curve at half-maximal effect. The gist of the method:
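Cells are treated 48 hr with test compound, stained 40 min with Hoechst at 37 C, and scanned for nuclear fluorescence; compounds inducing re-replication increase nuclei with elevated intensity.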

Experiment [4] deals with Peptidyl-prolyl cis-trans isomerase NIMA-interacting 1 (Homo sapiens) (UniProt Q13526). Put plainly: qHTS Validation Assay to Find Inhibitors of Pin1 (AID 504536; active = well fitted inhibition curve with a large enough effect in the polarisation, with a control signal flat, not every such curve was filed as active; the % refers to the polarisation). An outline of the steps:
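Fluorescence polarization competition: compounds (titration) displace HiFluor-488-labeled Pin1-1b peptide from Pin1 (0.3 uM final) in pH 7.5 HEPES buffer with DTT, 10 min at room temperature; %Activity normalized to no-enzyme wells, curves fitted.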

In experiment [5] the target is Phosphoglycerate kinase, glycosomal (Trypanosoma brucei brucei) (UniProt P07378). Put plainly: qHTS Validation Assay to Find Inhibitors of Phosphoglycerate Kinase (AID 504547). The gist of the method:
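PGK activity was coupled to GAPDH (100nM final), which generates the unstable substrate 1,3-bisphosphoglycerate in-well. Reactions ran 60 minutes at room temperature in 100mM TEA pH 7.6, 5mM MgCl2, 0.01% Tween-20, then Kinase-Glo Plus luminescence was read.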

Experiment [6] addresses phosphoglycerate mutase (Leishmania major) (UniProt Q4Q090). Put plainly: qHTS Validation Assay to Find Inhibitors of Phosphoglycerate Mutase (AID 504548).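 Also: end-point luminescence from Kinase-GloPlus after the PGAM reaction; series mostly up to about 58 µM.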 Particulars: Potency: inhibition qHTS. The gist of the method:
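Inhibition of L. major PGAM was assessed by Kinase-GloPlus luminescence following a 45-minute room-temperature reaction with enzyme at 1.25nM final.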

The target in experiment [7] is Ubiquitin carboxyl-terminal hydrolase 1 (Homo sapiens) (UniProt O94782). Put plainly: Inhibitors of USP1/UAF1: Pilot qHTS (AID 504865). Also: nearly all actives have a fitted effect of over 35% in size. Also: potency is read from the fitted curve at half-maximal effect. An outline of the steps:
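Kinetic fluorescence assay: 1nM USP1/UAF1, 15 min compound preincubation, then 150nM Ub-Rho; 480/540 nm.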

The nature of experiment [8]: qHTS for Inhibitors of ATXN expression: Validation of Cytotoxic Assay (AID 588349).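 Also: cells exposed to compound for 72 hr.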 The gist of the method:
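HEK293, compound dose series, 72 hr / 37 degrees C; viability via CellTiter Glo (intracellular ATP).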

A short description of experiment [9]: qHTS for Inhibitors of ATXN expression: Validation (AID 588378). Also: nearly all actives have a fitted effect of over 75% in size. Also: potency is read from the fitted curve at half-maximal effect. An outline of the steps: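 Validation of ATXN2 expression inhibitors uses a cell-based luciferase fusion reporter in HEK293 cells, with 24 h compound exposure and paired viability (fluorescence) and reporter (luminescence) end-point reads.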
Experiment [10] concerns the target DNA dC->dU-editing enzyme APOBEC-3G (Homo sapiens) (UniProt Q9HC16). Put plainly: qHTS for inhibitors of Vif-A3G interactions: Validation (AID 588379). Also: potency is read from the fitted curve at half-maximal effect. The gist of the method:
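HeLa cells stably expressing Vif and A3G-eYFP, 700 cells/well, incubated overnight at 37 deg C, then exposed to compound overnight at 37 deg C. Inhibition of Vif-mediated degradation read as increased yellow fluorescence (Ex 488/Em 500-530) by laser-scanning cytometry.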

Records with an inconclusive call do not appear. The source made the active and inactive calls. Unless noted, calls follow the shape of the dose curve; as a rule, active = well fitted curve in the direction sought with a large enough effect; inconclusive = small, poorly fitted or top-dose-only effect, or another doubt; inactive = no such curve, though single readings can be large; an effect the other way counts as inactive or inconclusive.

DNA dC->dU-editing enzyme APOBEC-3G (Homo sapiens), sequence (Q9HC16 whole entry, looked up): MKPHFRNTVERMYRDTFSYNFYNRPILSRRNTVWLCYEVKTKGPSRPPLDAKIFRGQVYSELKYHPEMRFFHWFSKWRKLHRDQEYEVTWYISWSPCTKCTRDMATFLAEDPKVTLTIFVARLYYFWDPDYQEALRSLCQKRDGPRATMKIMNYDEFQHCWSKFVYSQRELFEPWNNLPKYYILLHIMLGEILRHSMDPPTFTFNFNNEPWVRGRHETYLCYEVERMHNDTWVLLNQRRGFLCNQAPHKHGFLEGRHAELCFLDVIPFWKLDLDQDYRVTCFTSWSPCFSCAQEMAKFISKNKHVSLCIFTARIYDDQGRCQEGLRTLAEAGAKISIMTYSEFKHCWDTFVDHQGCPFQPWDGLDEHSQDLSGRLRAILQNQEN
Ubiquitin carboxyl-terminal hydrolase 1 (Homo sapiens), sequence (O94782 whole entry, looked up): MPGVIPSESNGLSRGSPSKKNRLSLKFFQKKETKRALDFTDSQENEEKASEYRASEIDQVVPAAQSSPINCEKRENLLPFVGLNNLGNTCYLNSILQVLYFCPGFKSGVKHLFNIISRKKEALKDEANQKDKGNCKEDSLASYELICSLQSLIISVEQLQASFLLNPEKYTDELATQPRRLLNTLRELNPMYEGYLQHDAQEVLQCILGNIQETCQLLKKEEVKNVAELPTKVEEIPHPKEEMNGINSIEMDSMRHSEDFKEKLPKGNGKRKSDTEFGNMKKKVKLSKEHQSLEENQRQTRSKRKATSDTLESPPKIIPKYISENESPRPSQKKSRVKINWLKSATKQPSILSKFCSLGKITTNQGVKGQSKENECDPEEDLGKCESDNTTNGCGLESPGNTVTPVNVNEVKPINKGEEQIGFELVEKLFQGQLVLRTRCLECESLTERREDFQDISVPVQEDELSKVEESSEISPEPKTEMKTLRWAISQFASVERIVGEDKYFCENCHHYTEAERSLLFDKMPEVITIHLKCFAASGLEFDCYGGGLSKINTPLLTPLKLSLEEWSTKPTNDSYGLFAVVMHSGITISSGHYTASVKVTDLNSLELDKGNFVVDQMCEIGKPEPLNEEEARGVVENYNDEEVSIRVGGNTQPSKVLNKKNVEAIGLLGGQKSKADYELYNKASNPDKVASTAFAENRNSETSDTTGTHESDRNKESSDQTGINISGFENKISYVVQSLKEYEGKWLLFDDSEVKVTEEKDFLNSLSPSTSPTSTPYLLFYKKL
Peptidyl-prolyl cis-trans isomerase NIMA-interacting 1 (Homo sapiens), sequence (Q13526 whole entry, looked up): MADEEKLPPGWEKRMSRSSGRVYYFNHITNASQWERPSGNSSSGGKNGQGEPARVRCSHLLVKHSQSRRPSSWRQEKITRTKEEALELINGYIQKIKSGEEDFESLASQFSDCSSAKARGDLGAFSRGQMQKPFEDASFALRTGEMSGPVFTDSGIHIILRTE
Phosphoglycerate kinase, glycosomal (Trypanosoma brucei brucei), sequence (P07378 whole entry, looked up): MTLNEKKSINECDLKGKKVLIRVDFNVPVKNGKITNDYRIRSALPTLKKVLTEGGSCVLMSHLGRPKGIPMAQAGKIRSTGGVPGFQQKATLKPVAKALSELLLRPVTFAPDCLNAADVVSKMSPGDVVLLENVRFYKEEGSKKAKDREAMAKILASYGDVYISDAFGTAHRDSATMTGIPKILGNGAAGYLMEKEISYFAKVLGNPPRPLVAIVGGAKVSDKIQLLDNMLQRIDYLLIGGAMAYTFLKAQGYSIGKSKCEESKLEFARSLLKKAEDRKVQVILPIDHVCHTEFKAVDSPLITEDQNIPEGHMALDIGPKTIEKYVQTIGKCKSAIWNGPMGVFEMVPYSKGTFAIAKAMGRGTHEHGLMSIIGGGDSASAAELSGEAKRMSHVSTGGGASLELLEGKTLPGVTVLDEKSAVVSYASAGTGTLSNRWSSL
phosphoglycerate mutase (Leishmania major), sequence (Q4Q090 1-553): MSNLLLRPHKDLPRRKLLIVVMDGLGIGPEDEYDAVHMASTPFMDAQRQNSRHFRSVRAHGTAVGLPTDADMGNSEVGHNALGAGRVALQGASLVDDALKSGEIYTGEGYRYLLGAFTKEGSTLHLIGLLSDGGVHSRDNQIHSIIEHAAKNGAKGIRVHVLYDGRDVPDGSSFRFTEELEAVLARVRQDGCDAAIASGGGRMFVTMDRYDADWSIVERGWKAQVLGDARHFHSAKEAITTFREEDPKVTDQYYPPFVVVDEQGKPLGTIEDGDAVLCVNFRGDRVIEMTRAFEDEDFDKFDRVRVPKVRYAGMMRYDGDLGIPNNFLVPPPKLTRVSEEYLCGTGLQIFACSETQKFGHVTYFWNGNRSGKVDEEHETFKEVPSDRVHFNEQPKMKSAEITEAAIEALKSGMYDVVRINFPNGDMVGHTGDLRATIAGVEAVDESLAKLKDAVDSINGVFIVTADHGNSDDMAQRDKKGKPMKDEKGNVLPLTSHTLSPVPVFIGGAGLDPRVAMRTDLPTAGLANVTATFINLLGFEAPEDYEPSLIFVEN

On to `CCCCN1CCC(n2c(=O)[nH]c3ccccc32)CC1`, for which the result in [1] was inactive. Further, the Potency result in experiment [2], in experiment [3], in [4], in experiment [5], in experiment [6] and in experiment [7] was “inactive” throughout. The Potency result in [8] and in [9] was “inactive” in each case.
Regarding `O=c1[nH]c2cc([N+](=O)[O-])c([N+](=O)[O-])cc2[nH]c1=O`, the outcome in experiment [1] was inactive. The Potency result in experiment [2], in [3], in [4], in [5], in experiment [6] and in [7] was “inactive” each time. Moreover, the Potency entry in experiment [8] and in [10] was “inactive” each time.
For the molecule `CC(C)NC[C@H](O)COc1cccc2[nH]ccc12`, the outcome in experiment [1] was inactive. The Potency result in experiment [2], in [3], in [4], in experiment [5], in experiment [6] and in experiment [7] was “inactive” in each case. In addition, the Potency entry in experiment [8], in experiment [9] and in [10] was “inactive” in each case.
On to `O=C(O)[C@@H]1C[C@H](C(=O)O)N1`, for which, in [1], the outcome was inactive. Also, the Potency entry in experiment [2], in experiment [3], in experiment [4], in experiment [5], in experiment [6] and in experiment [7] was “inactive” in each case. Also, the Potency result in experiment [8] and in experiment [9] was “inactive” throughout.
Consider `Fc1ccc(C(OCCCc2cnc[nH]2)c2ccc(F)cc2)cc1`, for which the result in experiment [1] was inactive. In addition, the Potency result in experiment [2], in experiment [3], in experiment [4], in experiment [5], in experiment [6] and in experiment [8] was “inactive” throughout.
For `C[C@@H](NC(=O)/C(C#N)=C/c1ccc(O)c(O)c1)c1ccccc1`, in experiment [1], the molecule was classed as inactive. Besides, the Potency entry in [2], in experiment [3], in experiment [4], in experiment [5], in experiment [6] and in [7] was “inactive” each time. Moreover, the Potency result in [9] and in experiment [10] was “inactive” each time.
Consider `OCC1O[C@H](O)C(Cl)C(O)C1O` (some centres not stated), for which the result in experiment [1] was inactive. For the same molecule, the Potency result in experiment [2], in experiment [3], in experiment [4], in [5], in experiment [6] and in experiment [7] was “inactive” each time. In addition, the Potency entry in experiment [8] and in experiment [9] was “inactive” in each case.
As to `O=C(O)c1cc(=O)c2c(Cl)cc(Cl)cc2[nH]1`, the molecule was called inactive in experiment [1]. Besides, the Potency entry in [2], in experiment [3], in [4], in experiment [5], in experiment [6] and in experiment [7] was “inactive” throughout. The Potency entry in experiment [8], in experiment [9] and in [10] was “inactive” throughout.
As for `Fc1cccc(/C=N/N=C/c2cccc(F)c2)c1`, the molecule was called inactive in [1]. In addition, the Potency entry in experiment [2], in experiment [3], in [4], in experiment [5], in [6] and in experiment [7] was “inactive” each time. Also, the Potency result in experiment [8] and in [9] was “inactive” in each case.
With `C=CC(N)CCC(=O)O` (configuration not stated), the result in experiment [1] was inactive. The Potency entry in experiment [2], in experiment [3], in [4], in experiment [5], in experiment [6] and in experiment [7] was “inactive” each time. For the same molecule, the Potency entry in experiment [8] and in experiment [9] was “inactive” each time.
For `CNCC[C@H](Oc1ccc(C(F)(F)F)cc1)c1ccccc1`, the call in experiment [1] was inactive. In addition, the Potency result in experiment [2], in experiment [3], in experiment [4], in experiment [5], in experiment [6] and in experiment [7] was “inactive” in each case. Besides, the Potency result in experiment [10] is “inactive”.
Take `CC(C)(C=O)Cc1cc(C(C)(C)C)c(O)c(C(C)(C)C)c1`: the result in experiment [1] was inactive. The Potency result in experiment [2], in [3], in [4], in experiment [5], in experiment [6] and in experiment [7] was “inactive” in each case. The Potency entry in experiment [10] was “inactive”.
Consider `CC12C(=O)OC(=O)C1(C)C1CCC2O1` (configuration not stated), for which the result in experiment [1] was inactive. In addition, the Potency result in experiment [2], in experiment [3], in [4], in experiment [5], in experiment [6] and in [7] was “inactive” each time. In experiment [10], the Potency entry was “inactive”.
For `CCCN(CC1CC1)c1nc(C)nc(Nc2c(Cl)cc(Cl)cc2Cl)c1Cl`, in experiment [1], the call was inactive. In addition, the Potency result in experiment [2], in experiment [3], in experiment [4], in experiment [5], in experiment [6] and in [7] was “inactive” each time. Also, the Potency result in [8] and in experiment [10] was “inactive” in each case.
In the case of `N[C@@H](CC(=O)O)C(=O)O`, the result in experiment [1] was inactive. The Potency entry in experiment [2], in experiment [3], in experiment [4], in experiment [5], in experiment [6] and in [7] was “inactive” throughout. Further, the Potency result in [8] and in experiment [10] was “inactive” each time.
Take `CCCn1c(=O)c2[nH]c(-c3ccc(OCC(=O)NCCN)cc3)nc2n(CCC)c1=O`: in experiment [1], the result was inactive. The Potency result in experiment [2], in [3], in [4], in experiment [5], in [6] and in experiment [7] was “inactive” in each case. In [9], the Potency entry was “inactive”.
With `c1cnc2c(c1)ccc1cccnc12`, the molecule was called inactive in experiment [1]. In addition, the Potency result in experiment [2], in experiment [3], in experiment [4], in experiment [5], in [6] and in experiment [7] was “inactive” each time. Moreover, the Potency in experiment [9] was 3.55 µM (active).
Consider `COc1cc2c(CCNC(C)=O)c[nH]c2cc1Cl`, for which, in [1], the molecule was classed as inactive. The Potency entry in [2], in experiment [3], in experiment [4], in [5], in [6] and in experiment [7] was “inactive” throughout. Besides, the Potency entry in experiment [8], in experiment [9] and in experiment [10] was “inactive” each time.
As to `COc1cccc(C(=O)NCCN2CCN(c3ccc(Cl)cc3)CC2)c1`, the result in [1] was inactive. In addition, the Potency entry in [2], in experiment [3], in experiment [4], in experiment [5], in experiment [6] and in experiment [7] was “inactive” each time. In addition, the Potency result in experiment [8] and in experiment [9] was “inactive” each time.
With `CCCCCCCCCCCCCCCC(=O)NCC(COP(=O)([O-])OCC[N+](C)(C)C)OCC` (configuration not stated), in [1], the call was inactive. Also, the Potency entry in [2], in [4], in experiment [5] and in experiment [6] was “inactive” throughout. Also, in [7], the Potency is 79.4 µM (active).
Take `CCCCCCCCCCCCCCCCCC(=O)OC(CC(=O)O)C[N+](C)(C)C` (configuration not stated): in [1], the result was inactive. The Potency entry in experiment [2], in experiment [4], in [5], in [6] and in experiment [9] was “inactive” in each case. Further, the Potency in experiment [3] is 11.6 µM (active).
For `COc1ccc(/C=C/C(=O)Nc2ccccc2C(=O)O)cc1OC`, the result in [1] was inactive. Besides, the Potency result in experiment [2], in experiment [3], in experiment [4], in experiment [5], in experiment [6] and in experiment [8] was “inactive” in each case.
In the case of `Cn1cc(C2=C(c3ccc(Cl)cc3Cl)C(=O)NC2=O)c2ccccc21`, the molecule was called inactive in experiment [1]. For the same molecule, the Potency result in [2], in experiment [3], in experiment [5], in experiment [6], in experiment [8] and in experiment [9] was “inactive” throughout. For the same molecule, the figures for the Potency in experiment [7] and in experiment [10] were 23.8 µM (active) and 2.99 µM (active), respectively.
With `O=C(O)c1cc([N+](=O)[O-])ccc1NCCCc1ccccc1`, in experiment [1], the molecule was classed as inactive. Also, the Potency result in experiment [2], in experiment [3], in experiment [4], in [5], in experiment [6] and in [9] was “inactive” in each case. For the same molecule, in experiment [10], the Potency result is “inactive”.
For the molecule `O=C(O)CNC(=O)C(CS)Cc1ccccc1` (configuration not stated), the molecule was classed as inactive in [1]. The Potency result in [2], in experiment [3], in [4], in experiment [5], in [6] and in experiment [8] was “inactive” each time. Moreover, the Potency entry in [9] was “inactive”.
